Compound activity: PubChem, several laboratories
HSF-1 act – increases HSF-1 driven luciferase reporter signal | NIH3T3-HGL HSF-1 luciferase reporter, MG132, 8 h; 100% = twice DMSO control signal | activation, % at 9 µM | 1.7% of 300,000 active | AID 504408;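 active = mean replicate activation of at least 50% with a set share of replicates each reaching 50%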
HSP90 inh – HSP90 refolding inhibition in rabbit reticulocyte lysate | inhibition, % at 5.6 µM | AID 1789 | 0.91% of 290,000 active | luciferase refolding luminescence, 3 h;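 active = inhibition above the screen-wide mean plus 3 SD, computed separately per campaign, cut at about 16% in these data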;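 also: inhibitors lower the luminescence because luciferase stays unfolded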
HSF1 inh – HSF1 inhibition; NIH3T3-HGL HSE-luciferase, MG132-induced, luminescence 8 h; hits give low values; activity change, negative = inhibition, % at 7.5 µM (by protocol); 0.77% of 300,000 active; AID 2098;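 active = more than half of replicate wells show activity change below -50%, luminescence cut by over half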;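 also: luciferase reports HSF-1 transcriptional activity via heat shock element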
AHR activator – activators of human aryl hydrocarbon receptor | P35869 | AHR-responsive luciferase reporter cells, luminescence | activation, % at 5 µM | 2.5% of 320,000 active; in the data active = activation above about 47%
NR0B1 inh – inhibits human nuclear receptor DAX1. 0.99% of 340,000 active. inhibition, % at 6.75 µM. P51843. AID 504766. HEK293 Gal4-DAX1 luciferase reporter, luminescence;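 active = inhibition above the mean over all tested compounds plus 3 SD, cut at about 4.2% in these data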;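 also: inhibition shows as a rise in luminescence from relieved DAX1 repression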
Target sequence (P51843 207-470 limits assumed): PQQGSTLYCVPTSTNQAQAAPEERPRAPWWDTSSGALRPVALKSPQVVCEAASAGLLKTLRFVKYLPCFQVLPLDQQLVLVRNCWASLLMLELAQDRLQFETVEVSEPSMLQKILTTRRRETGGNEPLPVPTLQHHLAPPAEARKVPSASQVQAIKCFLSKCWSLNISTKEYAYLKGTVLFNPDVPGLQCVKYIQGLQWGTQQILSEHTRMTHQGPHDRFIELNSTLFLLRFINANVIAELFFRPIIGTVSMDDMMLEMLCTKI
FXN GAA850 act – frataxin GAA850 promoter activation. activation, % at 6 µM. AID 540364. HEK293 lucGAA850 FXN promoter luciferase reporter, 24 h; percent of 10 µM SAHA response. 0.56% of 360,000 active;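 active = activation above the average of all compounds screened plus 3 SD, cutoff fixed separately per campaign, cut at about 7.5% in these data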
Of the large screens only hits and unclear results are named; the others gave an inactive call. Shown are actives, neighbours in structure and some others; about 5.9% of the full set was active somewhere.

Cc1ccc(NC(=O)NCCN2C(=O)C3C4C=CC(C4)C3C2=O)cc1 (stereo unspecified)	NR0B1 inh 5.8
CCOC(=O)C1=C(c2ccccc2)NC(N)=NC1c1ccc(OCc2ccc(Cl)cc2)c(OC)c1 (stereo unspecified)	HSF-1 act 71
COc1ccc(C(C)NC(=O)C2CCN(CCCc3ccccc3)CC2)cc1OC (stereo unspecified)	none (no result: HSF-1 act, HSP90 inh, HSF1 inh, AHR activator, NR0B1 inh)
CCOc1ccc(CCNC(=O)C2CCCN(c3nn4c(=O)cc(C)nc4s3)C2)cc1 (stereo unspecified)	none
COc1cccc(/C=N/NC(=O)c2ccccc2NC(=O)c2ccco2)c1OC	none
CC[C@@]12C(=O)N(c3cccc(Br)c3)C(=O)N1[C@H](c1cccc(C)c1)[C@@H]1C(=O)N(Cc3ccccc3)C(=O)[C@@H]12	none (no result: HSP90 inh)
O=C(Cc1ccc([N+](=O)[O-])cc1)Nc1nccs1	NR0B1 inh 7.2
Cc1cccc(NC(=O)Cn2c(O)c(N=NC(=O)c3ccncc3)c3ccccc32)c1	none
O=C(CN1C(=O)NC2(CCCC2)C1=O)NNC(=O)c1ccc(Cl)cc1	none (no result: HSF-1 act, HSP90 inh, HSF1 inh)
Oc1ccccc1-c1cncn1Cc1ccccc1	none
CCCSc1ccc(C(=O)Nc2ccc(Cl)cc2)cn1	AHR activator 60
Cc1cc(C(=O)N/N=C/c2cn(C)nc2C)c2ccccc2n1	none
Nc1c(C(=O)Nc2ccc(F)cc2)sc(=S)n1-c1ccccc1F	none
C/C(=N\NC(=O)CC1N=C(Cc2ccccc2)NNC1=O)c1ccc(C)cc1 (stereo unspecified)	HSF-1 act inconclusive
O=C(COC(=O)c1c(F)cccc1F)Nc1ccccc1OC(F)F	none
C#CC[N+]1(CC#Cc2ccccc2)CCCCC1	HSF-1 act 82
O=C(/C=C/c1ccccc1Cl)NCCc1ccccc1	HSF-1 act 55
O=C(COc1ccccc1)Nc1nc(-c2cccnc2)cs1	AHR activator 55 (no result: HSF-1 act, HSP90 inh, HSF1 inh)
N#Cc1c(-c2ccccc2)nc(-c2ccccc2)[nH]c1=O	none
COc1cc2cc(CN(Cc3cccs3)C(=S)Nc3ccc(C)cc3)c(=O)[nH]c2cc1OC	AHR activator 50
CCn1c(SCc2ccccc2F)nnc1-c1ccncc1	none
CCOc1ccc2oc(C(=O)Nc3ccc(C)cn3)c(C)c2c1	none (no result: HSF-1 act, HSP90 inh, HSF1 inh, AHR activator)
CC(=O)Nc1ccc2c(c1)CCc1ccccc1-2	none
COc1ccc(-c2ccc(SCC(=O)NCc3ccco3)nn2)cc1	none
COc1ccc2nc(NC(=O)C3CCCO3)sc2c1 (stereo unspecified)	NR0B1 inh 4.3
COC(=O)c1[nH]c2ccc(C)cc2c1NC(=O)C1=COCCO1	AHR activator 67.6
Cc1cc(C)c(C(=O)N2CCCC(Nc3ccc(C)c(C)c3)C2)o1 (stereo unspecified)	AHR activator 62.9
O=C(c1ccc(F)cc1)c1cc2ccccc2o1	none
[O-]c1n[n+](-c2ccc(Cl)cc2Cl)cc2ccccc12	NR0B1 inh 4.4
Oc1ccccc1/C=N/NC(=S)NC1CC2CC1C1C=CCC21 (stereo unspecified)	none
CCN(CC)c1ccc(C2=NNC(=O)CC2C)cc1[N+](=O)[O-] (stereo unspecified)	none
Cc1ccccc1C(=O)c1cccn1CC(=O)NCc1ccccc1Cl	none
Cc1nc2c(c(C)c1C#N)C(=O)c1ccccc1-2	AHR activator 72.0
CC(=O)Nc1sc(N/N=C\c2ccccc2Cl)nc1-c1cccs1	AHR activator 59
COCC(=O)Nc1nc2ccc(C)cc2s1	HSP90 inh 16.8
O=C(CCNS(=O)(=O)c1cccc2nsnc12)NCc1ccccc1Cl	none
CC1(C)CC(NC(=O)c2ccc(Cl)c(Cl)c2)CC(C)(C)N1	NR0B1 inh 4.6
COC(=O)CSc1nnc(-c2ccco2)o1	none
CC(C(=O)NCC1CCCCC1)N1CCN(S(=O)(=O)c2cccs2)CC1 (stereo unspecified)	none (no result: HSF-1 act, HSP90 inh, HSF1 inh, AHR activator)
O=C(NCc1cccc(F)c1)Nc1nnc([C@@H]2C[C@H](O)[C@@H](CO)O2)s1	none (no result: HSF-1 act, HSP90 inh, HSF1 inh, AHR activator, NR0B1 inh)
Cc1ccc(NS(=O)(=O)c2ccc(C)c(C(=O)Nc3ccc(S(=O)(=O)Nc4onc(C)c4C)cc3)c2)cc1	none (no result: HSF-1 act, HSP90 inh, HSF1 inh, AHR activator)
Nc1c2c(=O)[nH]c(O)cc2nn1-c1ccccc1	none (no result: HSF-1 act, HSP90 inh, HSF1 inh, AHR activator)
CC(C)[C@H](NC(=O)c1c(F)cccc1F)C(=O)N1CCN(c2ccc(F)cc2)CC1	none
COCCn1cnc2c1c(=O)n(Cc1ccccc1C#N)c(=O)n2Cc1ccccc1	none
Cc1cc(C)c(S(=O)(=O)c2ccccc2C(=O)O)c(C)c1	HSF-1 act 53.5
O=C(Nc1ccc2ccccc2n1)c1ccccc1Cl	HSF-1 act 61
Cc1sc(N/N=C/C=C/c2ccccc2)nc1-c1ccccc1	AHR activator 73
COc1cccc(NC(=O)CN(C)CC(=O)Nc2ccc3c(c2)OCO3)c1	none (no result: HSF-1 act, HSP90 inh, HSF1 inh)
COc1ccc(OC)c2sc(NC(=O)c3cccc(N4C(=O)CCC4=O)c3)nc12	NR0B1 inh 4.5
O=C(Nc1ncc(Cc2cccc(Cl)c2Cl)s1)C1CCCO1 (stereo unspecified)	HSF-1 act 58
O=C(NCc1ccncc1)c1ccc(NS(=O)(=O)c2ccc(F)cc2)cc1	none (no result: HSF-1 act, HSP90 inh, HSF1 inh)
COc1ccc(C)cc1NC(=O)C(OC(=O)Cn1cnc2c1c(=O)n(C)c(=O)n2C)c1ccccc1 (stereo unspecified)	AHR activator 53 (no result: HSP90 inh)
CSCC[C@H](NC(=O)C1CCN(C(=O)[C@@H](N)Cc2ccccc2)CC1)C(=O)O	none
Cc1ccc(N(Cc2cc3ccc(C)cc3[nH]c2=O)C(=O)c2cccs2)cc1	HSF1 inh -85 (no result: NR0B1 inh, FXN GAA850 act)
Cc1cccc(OCC(=O)Nc2cc(NC(=O)COc3cccc(C)c3C)cc(C(=O)O)c2)c1C	none
CCNC(=O)CNC(=O)c1nn(Cc2ccccc2)c(=O)c2ccccc12	HSF1 inh -71
CCOC(=O)c1c(NC(N)=O)sc(C)c1C	none
COC(=O)c1c(C)oc2ccc(N(C(=O)Oc3ccccc3)S(=O)(=O)c3ccc(Cl)c([N+](=O)[O-])c3)cc12	HSF-1 act 72
CCN(CC)CCOC(=O)c1ccc(Cl)cc1Cl	none
CCOCCC(=O)Nc1nnc(CCc2ccccc2)s1	none (no result: AHR activator)
CCn1c(C)nc2cc(C(=O)NNC(=S)NC(=O)c3ccccc3)ccc21	HSF1 inh -53
COC(=O)/C(=C/Nc1cccc2ccccc12)[N+](=O)[O-]	AHR activator 61.7
CC1(C(=O)NS(=O)(=O)c2ccccc2Cl)CCN1C(=O)c1ccccc1 (stereo unspecified)	none (no result: HSF-1 act, HSP90 inh, HSF1 inh, AHR activator, NR0B1 inh)
Cc1ccc(S(=O)(=O)Nc2cccc3c2O[C@H](CN(C)C(=O)Nc2ccc(C(F)(F)F)cc2)[C@@H](C)CN([C@H](C)CO)C3=O)cc1	none (no result: HSF-1 act, HSP90 inh, HSF1 inh)
N#CC1=C(N2CCOCC2)/C(=C\c2ccccc2)CC1	AHR activator 49.2
CCCCC(=O)N=c1sc2c(OC)ccc(OC)c2n1C	none
CC1(Cc2ccccc2OC(F)(F)F)C(=O)Nc2ccc(S(=O)(=O)NC3CCCCC3)cc21 (stereo unspecified)	none (no result: HSF-1 act, HSP90 inh, HSF1 inh, AHR activator, NR0B1 inh)
CC1=CN2C(=NC(=O)CC2(C)C(=O)N(CC(=O)NC2CCCC2)Cc2ccc(Cl)cc2)C=C1 (stereo unspecified)	none
